Laboratory results: PubChem BioAssay AID1159580 (chemical genetic matrix, 2015)
The campaign covered roughly 5,500 compounds. About 2,000 (36%) were called active. Roughly 18% stayed inconclusive and do not appear here. Some of the results follow. Unmarked numbers belong to inactive results. Cut-off read from the data, not from the text of the source: active = normalized growth mostly below about 0.91 (no sharp cut-off); inconclusive = no clear call, values can overlap the other calls; inactive = mostly above about 0.92.

Experiment: chemical genetic growth profiling, strain panel (AID 1159580);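 note: tested at 20 µM; growth read once vehicle control cultures reached saturation at 30 °C; 1 = growth at the plate median or of vehicle wells; lower values mean less growth of the strain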
Conditions: S. cerevisiae deletion strains, growth OD
[1] = locus YAR019C, strain CDC15, active compounds read low
[2] = locus YBL105C, strain PKC1, active compounds read low
[3] = locus YBR135W, strain CKS1, active compounds read low
[4] = locus YBR136W, strain MEC1, active compounds read low
[5] = locus YBR160W, strain CDC28, active compounds read low
[6] = locus YDL017W, strain CDC7, active compounds read low
[7] = locus YDL028C, strain MPS1, active compounds read low
[8] = locus YDL101C, strain DUN1, active compounds read low
[9] = locus YDL108W, strain KIN28, active compounds read low
[10] = locus YDL132W, strain cdc53, active compounds read low
[11] = locus YDL214C, strain PRR2, active compounds read low
[12] = locus YDR052C, strain DBF4, active compounds read low
[13] = locus YDR054C, strain cdc34, active compounds read low
[14] = locus YDR226W, strain ADK1, active compounds read low
[15] = locus YDR477W, strain SNF1, active compounds read low
[16] = locus YER123W, strain YCK3, active compounds read low
[17] = locus YER133W, strain GLC7, active compounds read low
[18] = locus YFL009W, strain cdc4, active compounds read low
[19] = locus YFL029C, strain CAK1, active compounds read low
[20] = locus YFR003C, strain YPI1, active compounds read low
[21] = locus YFR019W, strain FAB1, active compounds read low
[22] = locus YFR028C, strain CDC14, active compounds read low
[23] = locus YGR040W, strain KSS1, active compounds read low
[24] = locus YGR052W, strain FMP48, active compounds read low
[25] = locus YGR092W, strain DBF2, active compounds read low
[26] = locus YHR030C, strain SLT2, active compounds read low
[27] = locus YHR079C, strain IRE1, active compounds read low
[28] = locus YHR082C, strain KSP1, active compounds read low
[29] = locus YHR205W, strain SCH9, active compounds read low
[30] = locus YIL147C, strain SLN1, active compounds read low
[31] = locus YJL095W, strain BCK1, active compounds read low
[32] = locus YJL128C, strain PBS2, active compounds read low
[33] = locus YJL157C, strain FAR1, active compounds read low
[34] = locus YJR016C, strain ILV3, active compounds read low
[35] = locus YJR066W, strain TOR1 (second series), active compounds read low
[36] = locus YJR066W, strain TOR1, active compounds read low
[37] = locus YKL048C, strain ELM1, active compounds read low
[38] = locus YKL067W, strain YNK1, active compounds read low
[39] = locus YKL101W, strain HSL1, active compounds read low
[40] = locus YKL193C, strain SDS22, active compounds read low
[41] = locus YKL203C, strain TOR2, active compounds read low
[42] = locus YLR113W, strain HOG1, active compounds read low
[43] = locus YLR133W, strain CKI1, active compounds read low
[44] = locus YLR403W, strain SFP1, active compounds read low
[45] = locus YML070W, strain DAK1, active compounds read low
[46] = locus YMR001C, strain CDC5, active compounds read low
[47] = locus YMR205C, strain PFK2 (second series), active compounds read low
[48] = locus YMR277W, strain FCP1, active compounds read low
[49] = locus YNL006W, strain LST8, active compounds read low
[50] = locus YNL020C, strain ARK1, active compounds read low
[51] = locus YNL161W, strain CBK1, active compounds read low
[52] = locus YNL183C, strain NPR1, active compounds read low
[53] = locus YNL207W, strain RIO2, active compounds read low
[54] = locus YNL222W, strain SSU72, active compounds read low
[55] = locus YNL307C, strain MCK1 (second series), active compounds read low
[56] = locus YOL078W, strain AVO1, active compounds read low
[57] = locus YOL136C, strain PFK27, active compounds read low
[58] = locus YOR119C, strain RIO1, active compounds read low
[59] = locus YOR231W, strain MKK1, active compounds read low
[60] = locus YOR329C, strain SCD5, active compounds read low
[61] = locus YPL031C, strain PHO85, active compounds read low
[62] = locus YPL153C, strain RAD53, active compounds read low
[63] = locus YPL204W, strain HRR25, active compounds read low
[64] = locus YPL209C, strain IPL1, active compounds read low
[65] = locus YPL256C, strain CLN2, active compounds read low
[66] = locus YPR025C, strain CCL1, active compounds read low
[67] = locus YPR106W, strain ISR1, active compounds read low
[68] = locus YPR111W, strain DBF20, active compounds read low
[69] = strain NNK1, active compounds read low
[70] = strain TSCII, active compounds read low

Which normalized growth [1] does the source give for `Cc1nnsc1C(=O)NNc1ccc(F)cc1F` here?
Its normalized growth is 0.951.

And the normalized growth [2]?
The normalized growth was 0.951.

What about the normalized growth [3] of the same compound?
The normalized growth was 0.956.

And the normalized growth [4]?
Its normalized growth is 0.961.

What about the normalized growth [5] of the same compound?
The normalized growth was 0.956.

And the normalized growth [6]?
Its normalized growth is 0.949.

And the normalized growth [7]?
The normalized growth was 0.97.

What about the normalized growth [8] of the same compound?
The normalized growth was 0.956.

And the normalized growth [9]?
Its normalized growth is 0.965.

And the normalized growth [10]?
Its normalized growth is 0.955.

What about the normalized growth [11] of the same compound?
The normalized growth was 0.706.

What about the normalized growth [12] of the same compound?
Its normalized growth is 0.954.

What about the normalized growth [13] of the same compound?
The normalized growth was 0.929.

And the normalized growth [14]?
Its normalized growth is 0.953.

What about the normalized growth [15] of the same compound?
Its normalized growth is 0.711.

And the normalized growth [16]?
The normalized growth was 0.459 (active).

What about the normalized growth [17] of the same compound?
Its normalized growth is 0.827.

What about the normalized growth [18] of the same compound?
The normalized growth was 0.965.

What about the normalized growth [19] of the same compound?
Its normalized growth is 0.941.

What about the normalized growth [20] of the same compound?
The normalized growth was 0.968.

And the normalized growth [21]?
The normalized growth was 0.584 (active).

What about the normalized growth [22] of the same compound?
The normalized growth was 0.952.

What about the normalized growth [23] of the same compound?
The normalized growth was 0.789.

And the normalized growth [24]?
Its normalized growth is 0.646.

And the normalized growth [25]?
The normalized growth was 0.636.

And the normalized growth [26]?
The normalized growth was 0.831 (active).

And the normalized growth [27]?
The normalized growth was 0.925.

What about the normalized growth [28] of the same compound?
Its normalized growth is 0.85.

What about the normalized growth [29] of the same compound?
The normalized growth was 0.924.

What about the normalized growth [30] of the same compound?
Its normalized growth is 0.967.

What about the normalized growth [31] of the same compound?
Its normalized growth is 0.544.

And the normalized growth [32]?
The normalized growth was 0.938.

And the normalized growth [33]?
Its normalized growth is 0.804.

What about the normalized growth [34] of the same compound?
The normalized growth was 0.962.

What about the normalized growth [35] of the same compound?
Its normalized growth is 0.683.

And the normalized growth [36]?
Its normalized growth is 0.791.

And the normalized growth [37]?
Its normalized growth is 0.952.

What about the normalized growth [38] of the same compound?
The normalized growth was 0.819.

What about the normalized growth [39] of the same compound?
The normalized growth was 0.917.

And the normalized growth [40]?
The normalized growth was 0.96.

And the normalized growth [41]?
The normalized growth was 0.928.

What about the normalized growth [42] of the same compound?
Its normalized growth is 0.683 (active).

What about the normalized growth [43] of the same compound?
The normalized growth was 0.812.

What about the normalized growth [44] of the same compound?
Its normalized growth is 0.883.

And the normalized growth [45]?
Its normalized growth is 0.696.

And the normalized growth [46]?
Its normalized growth is 0.949.

And the normalized growth [47]?
Its normalized growth is 0.906.

And the normalized growth [48]?
Its normalized growth is 0.959.

And the normalized growth [49]?
Its normalized growth is 0.975.

What about the normalized growth [50] of the same compound?
The normalized growth was 0.92.

What about the normalized growth [51] of the same compound?
The normalized growth was 0.945.

And the normalized growth [52]?
Its normalized growth is 0.837.

And the normalized growth [53]?
The normalized growth was 0.961.

And the normalized growth [54]?
Its normalized growth is 0.954.

What about the normalized growth [55] of the same compound?
The normalized growth was 0.678.

And the normalized growth [56]?
Its normalized growth is 0.955.

What about the normalized growth [57] of the same compound?
Its normalized growth is 0.808.

What about the normalized growth [58] of the same compound?
The normalized growth was 0.911.

What about the normalized growth [59] of the same compound?
Its normalized growth is 0.908.

What about the normalized growth [60] of the same compound?
Its normalized growth is 0.958.

And the normalized growth [61]?
Its normalized growth is 0.858.

And the normalized growth [62]?
The normalized growth was 0.832.

And the normalized growth [63]?
Its normalized growth is 0.917.

And the normalized growth [64]?
The normalized growth was 0.943.

And the normalized growth [65]?
Its normalized growth is 0.602 (active).

What about the normalized growth [66] of the same compound?
The normalized growth was 0.957.

What about the normalized growth [67] of the same compound?
The normalized growth was 0.963.

And the normalized growth [68]?
The normalized growth was 0.966.

And the normalized growth [69]?
The normalized growth was 0.977.

What about the normalized growth [70] of the same compound?
The normalized growth was 0.947.

Which results are given for `Cc1cc(NNC(=O)c2ccccc2Cl)nc2c1c(C)nn2C`?
normalized growth [1]: 0.994; normalized growth [2]: 0.989; normalized growth [3]: 0.979; normalized growth [4]: 0.979; normalized growth [5]: 0.983; normalized growth [6]: 0.987; normalized growth [7]: 0.978; normalized growth [8]: 0.994; normalized growth [9]: 0.978; normalized growth [10]: 0.978; normalized growth [11]: 0.951; normalized growth [12]: 0.99; normalized growth [13]: 0.993; normalized growth [14]: 0.976; normalized growth [15]: 0.978; normalized growth [16]: 0.938; normalized growth [17]: 0.96; normalized growth [18]: 0.98; normalized growth [19]: 0.993; normalized growth [20]: 0.987; normalized growth [21]: 0.95; normalized growth [22]: 0.973; normalized growth [23]: 0.958; normalized growth [24]: 1.01; normalized growth [25]: 0.974; normalized growth [26]: 1.07; normalized growth [27]: 1.08; normalized growth [28]: 1.05; normalized growth [29]: 0.953; normalized growth [30]: 0.984; normalized growth [31]: 0.968; normalized growth [32]: 0.966; normalized growth [33]: 0.972; normalized growth [34]: 0.988; normalized growth [35]: 0.926; normalized growth [36]: 1.08; normalized growth [37]: 0.964; normalized growth [38]: 0.958; normalized growth [39]: 0.941; normalized growth [40]: 0.985; normalized growth [41]: 1.06; normalized growth [42]: 0.93; normalized growth [43]: 0.951; normalized growth [44]: 0.968; normalized growth [45]: 0.956; normalized growth [46]: 0.992; normalized growth [47]: 0.97; normalized growth [48]: 0.986; normalized growth [49]: 0.982; normalized growth [50]: 0.973; normalized growth [51]: 0.98; normalized growth [52]: 1.03; normalized growth [53]: 0.985; normalized growth [54]: 0.989; normalized growth [55]: 0.973; normalized growth [56]: 0.978; normalized growth [57]: 0.905; normalized growth (locus YOR061W, strain CKA2, active compounds read low): 0.94; normalized growth [58]: 1.04; normalized growth [59]: 0.978; normalized growth [60]: 0.989; normalized growth [61]: 0.97; normalized growth [62]: 0.987; normalized growth [63]: 0.945; normalized growth [64]: 0.993; normalized growth [65]: 1.05; normalized growth [66]: 0.993; normalized growth [67]: 0.999; normalized growth [68]: 0.993; normalized growth [69]: 0.998; normalized growth [70]: 0.98
